What all share (experiment): DAPPL (digital affinity profiling via proximity ligation, sequencing); 10 mM Tris-HCl pH 7.5, 50 mM NaCl, 1 mM DTT, 4% glycerol, room temperature, 30 min; GST-TFs on glutathione beads, 16-mer random dsDNA library, 0.1% formaldehyde crosslink after washing; high values mean tight binding
One assay concerns the target T1, FLI1 (Homo sapiens, UniProt Q01543 1-452).
T1 sequence: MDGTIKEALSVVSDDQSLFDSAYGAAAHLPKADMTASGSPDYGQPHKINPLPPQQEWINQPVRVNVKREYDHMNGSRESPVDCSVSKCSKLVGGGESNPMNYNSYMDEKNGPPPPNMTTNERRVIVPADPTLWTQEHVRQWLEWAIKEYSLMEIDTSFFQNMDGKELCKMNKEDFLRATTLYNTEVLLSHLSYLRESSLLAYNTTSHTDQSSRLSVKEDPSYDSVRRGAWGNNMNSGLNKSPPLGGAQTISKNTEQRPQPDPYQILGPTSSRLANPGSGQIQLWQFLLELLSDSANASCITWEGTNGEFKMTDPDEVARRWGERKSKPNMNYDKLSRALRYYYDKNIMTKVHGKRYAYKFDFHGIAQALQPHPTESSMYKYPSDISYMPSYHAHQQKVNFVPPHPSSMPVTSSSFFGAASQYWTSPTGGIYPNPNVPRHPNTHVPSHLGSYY
Conditions: protein: recombinant; tags: N-terminal GST; dsDNA, one strand shown. The procedure, abridged: (§1)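 The binding signal reported is, for every hexamer, its read frequency for a factor over its read frequency for the tag-only sample. Reads came from pools of yeast-expressed, GST-fused human transcription factors on glutathione beads, barcoded with DNA and mixed with that sample, which were incubated with 200 nmole of a random double-stranded 16-mer DNA library in Tris/NaCl/DTT/glycerol buffer at room temperature for 30 min. After washing, the pools were crosslinked with 0.1% formaldehyde, proximity-ligated with BsaI/T4 ligase for 1 h at 37 °C, PCR-amplified and sequenced on an Illumina NextSeq500.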

The target in the next assay is T2, ELK1 (Homo sapiens, UniProt P19419 1-428).
T2 sequence: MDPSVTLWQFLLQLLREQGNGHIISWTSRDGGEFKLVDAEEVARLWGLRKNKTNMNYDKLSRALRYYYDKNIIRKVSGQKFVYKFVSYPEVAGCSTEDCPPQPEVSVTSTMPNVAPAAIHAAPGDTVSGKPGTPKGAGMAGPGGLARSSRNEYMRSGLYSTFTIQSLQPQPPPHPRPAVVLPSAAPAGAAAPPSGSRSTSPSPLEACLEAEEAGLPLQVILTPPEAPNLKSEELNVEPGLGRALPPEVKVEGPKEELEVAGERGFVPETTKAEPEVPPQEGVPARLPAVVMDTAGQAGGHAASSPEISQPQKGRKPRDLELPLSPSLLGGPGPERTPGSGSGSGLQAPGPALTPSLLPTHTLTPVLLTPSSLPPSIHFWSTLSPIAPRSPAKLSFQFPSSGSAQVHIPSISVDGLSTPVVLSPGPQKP
Particulars: protein: recombinant; tags: N-terminal GST; dsDNA, one strand shown. In outline:
as §1

The target in a further assay is T3, GABPA (Homo sapiens, UniProt Q06546 1-454).
T3 sequence: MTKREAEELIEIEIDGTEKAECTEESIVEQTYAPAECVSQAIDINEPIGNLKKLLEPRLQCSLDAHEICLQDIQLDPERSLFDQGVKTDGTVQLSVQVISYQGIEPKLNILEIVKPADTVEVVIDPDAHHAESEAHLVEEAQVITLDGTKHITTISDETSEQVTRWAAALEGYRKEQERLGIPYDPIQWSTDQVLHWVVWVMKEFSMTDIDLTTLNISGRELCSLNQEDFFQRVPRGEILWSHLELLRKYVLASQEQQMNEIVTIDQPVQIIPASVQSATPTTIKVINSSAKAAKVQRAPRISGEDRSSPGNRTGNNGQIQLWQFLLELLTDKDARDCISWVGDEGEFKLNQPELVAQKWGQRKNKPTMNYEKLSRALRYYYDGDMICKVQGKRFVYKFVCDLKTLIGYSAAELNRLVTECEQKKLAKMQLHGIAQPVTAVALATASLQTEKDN
Conditions: protein: recombinant; tags: N-terminal GST; dsDNA, one strand shown. In outline:
as §1

For another assay, the target named is T4, ERG (Homo sapiens, UniProt P11308 1-479).
T4 sequence: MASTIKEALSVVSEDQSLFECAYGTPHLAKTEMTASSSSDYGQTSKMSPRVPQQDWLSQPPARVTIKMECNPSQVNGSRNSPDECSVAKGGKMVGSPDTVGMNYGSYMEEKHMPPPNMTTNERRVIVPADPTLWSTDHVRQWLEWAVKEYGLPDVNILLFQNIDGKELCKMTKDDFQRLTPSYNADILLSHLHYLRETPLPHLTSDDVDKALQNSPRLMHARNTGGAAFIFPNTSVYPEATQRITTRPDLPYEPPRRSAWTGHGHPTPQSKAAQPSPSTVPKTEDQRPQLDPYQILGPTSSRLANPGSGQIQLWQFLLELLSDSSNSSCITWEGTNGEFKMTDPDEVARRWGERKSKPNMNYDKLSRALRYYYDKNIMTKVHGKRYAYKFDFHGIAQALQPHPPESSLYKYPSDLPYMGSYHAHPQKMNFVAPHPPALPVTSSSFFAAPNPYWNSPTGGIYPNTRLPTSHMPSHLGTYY
Conditions: protein: recombinant; tags: N-terminal GST; dsDNA, one strand shown. The procedure, abridged: as §1

A further assay deals with ELF1 (Homo sapiens, UniProt P32519 1-619). Particulars: protein: recombinant; tags: N-terminal GST; dsDNA, one strand shown. In outline:
as §1

Another assay concerns the target T5, EHF (Homo sapiens, UniProt Q9NZC4 1-300).
T5 sequence: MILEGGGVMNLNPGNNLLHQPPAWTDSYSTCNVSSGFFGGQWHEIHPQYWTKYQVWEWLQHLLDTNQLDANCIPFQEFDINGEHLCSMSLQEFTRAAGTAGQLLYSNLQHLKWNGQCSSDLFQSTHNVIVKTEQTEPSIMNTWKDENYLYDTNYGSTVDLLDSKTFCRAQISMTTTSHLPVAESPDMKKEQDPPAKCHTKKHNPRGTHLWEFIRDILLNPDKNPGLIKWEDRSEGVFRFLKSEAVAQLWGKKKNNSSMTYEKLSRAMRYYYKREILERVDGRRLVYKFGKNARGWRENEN
Conditions: protein: recombinant; tags: N-terminal GST; dsDNA, one strand shown. In outline: as §1

Another assay concerns the target SPI1 (Homo sapiens, UniProt P17947 1-270). Particulars: protein: recombinant; tags: N-terminal GST; dsDNA, one strand shown. In outline: as §1
A further assay concerns the target SPIB (Homo sapiens, UniProt Q01892 1-262). Particulars: protein: recombinant; tags: N-terminal GST; dsDNA, one strand shown. In outline:
as §1

In another assay the target is T6, ELK3 (Homo sapiens, UniProt P41970 1-407).
T6 sequence: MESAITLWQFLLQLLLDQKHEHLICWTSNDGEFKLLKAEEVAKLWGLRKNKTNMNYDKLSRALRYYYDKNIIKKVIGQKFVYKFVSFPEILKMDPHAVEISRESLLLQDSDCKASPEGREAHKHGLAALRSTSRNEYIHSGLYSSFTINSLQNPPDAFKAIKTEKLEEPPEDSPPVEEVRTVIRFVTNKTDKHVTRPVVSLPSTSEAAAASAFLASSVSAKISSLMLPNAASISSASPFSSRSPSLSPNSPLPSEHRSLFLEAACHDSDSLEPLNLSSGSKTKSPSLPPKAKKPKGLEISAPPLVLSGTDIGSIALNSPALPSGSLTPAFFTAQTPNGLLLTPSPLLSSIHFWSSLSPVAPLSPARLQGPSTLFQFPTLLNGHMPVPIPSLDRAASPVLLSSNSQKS
Conditions: protein: recombinant; tags: N-terminal GST; dsDNA, one strand shown. In outline:
as §1

The target of another assay is T7, FEV (Homo sapiens, UniProt Q99581 1-238).
T7 sequence: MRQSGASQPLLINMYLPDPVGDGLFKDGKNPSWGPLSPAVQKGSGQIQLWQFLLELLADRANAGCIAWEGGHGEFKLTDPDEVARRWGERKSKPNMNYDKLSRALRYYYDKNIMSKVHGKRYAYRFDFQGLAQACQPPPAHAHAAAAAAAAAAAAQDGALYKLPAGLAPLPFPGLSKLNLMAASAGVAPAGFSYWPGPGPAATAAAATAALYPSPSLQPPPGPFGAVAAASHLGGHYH
Particulars: protein: recombinant; tags: N-terminal GST; dsDNA, one strand shown. The procedure, abridged:
as §1

The next assay addresses ETV5 (Homo sapiens, UniProt P41161 1-510). Conditions: protein: recombinant; tags: N-terminal GST; dsDNA, one strand shown. In outline:
as §1

Another assay has as its target HSF1 (Homo sapiens, UniProt Q00613 1-529). Conditions: protein: recombinant; tags: N-terminal GST; chain copies: 3; dsDNA, one strand shown. In outline: as §1
The next assay addresses T8, SPIC (Homo sapiens, UniProt Q8N5J4 1-248).
T8 sequence: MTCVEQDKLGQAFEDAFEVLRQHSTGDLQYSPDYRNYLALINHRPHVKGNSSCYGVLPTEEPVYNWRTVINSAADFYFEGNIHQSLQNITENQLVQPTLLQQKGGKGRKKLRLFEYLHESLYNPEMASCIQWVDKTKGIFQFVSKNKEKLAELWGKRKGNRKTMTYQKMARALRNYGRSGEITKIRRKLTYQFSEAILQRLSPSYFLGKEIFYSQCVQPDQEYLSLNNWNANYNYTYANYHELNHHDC
Particulars: protein: recombinant; tags: N-terminal GST; dsDNA, one strand shown. The procedure, abridged: as §1

A further assay addresses ELF4 (Homo sapiens, UniProt Q99607 1-663). Particulars: protein: recombinant; tags: N-terminal GST; dsDNA, one strand shown. The procedure, abridged:
as §1

A further assay concerns the target T9, ELK4 (Homo sapiens, UniProt P28324-2 1-405).
T9 sequence: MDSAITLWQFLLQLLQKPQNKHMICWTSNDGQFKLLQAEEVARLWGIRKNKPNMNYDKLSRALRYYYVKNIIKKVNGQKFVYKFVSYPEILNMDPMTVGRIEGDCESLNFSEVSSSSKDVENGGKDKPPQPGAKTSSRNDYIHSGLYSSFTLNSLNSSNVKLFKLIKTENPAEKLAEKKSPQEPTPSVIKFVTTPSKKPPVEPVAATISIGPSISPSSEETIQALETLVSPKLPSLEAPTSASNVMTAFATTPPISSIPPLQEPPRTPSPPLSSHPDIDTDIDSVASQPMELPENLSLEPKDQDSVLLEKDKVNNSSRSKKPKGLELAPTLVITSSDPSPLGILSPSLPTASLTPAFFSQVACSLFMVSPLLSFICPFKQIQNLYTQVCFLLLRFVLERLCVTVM
Conditions: protein: recombinant; tags: N-terminal GST; dsDNA, one strand shown. The procedure, abridged:
as §1

For another assay, the target named is T10, ETV2 (Homo sapiens, UniProt O00321 1-342).
T10 sequence: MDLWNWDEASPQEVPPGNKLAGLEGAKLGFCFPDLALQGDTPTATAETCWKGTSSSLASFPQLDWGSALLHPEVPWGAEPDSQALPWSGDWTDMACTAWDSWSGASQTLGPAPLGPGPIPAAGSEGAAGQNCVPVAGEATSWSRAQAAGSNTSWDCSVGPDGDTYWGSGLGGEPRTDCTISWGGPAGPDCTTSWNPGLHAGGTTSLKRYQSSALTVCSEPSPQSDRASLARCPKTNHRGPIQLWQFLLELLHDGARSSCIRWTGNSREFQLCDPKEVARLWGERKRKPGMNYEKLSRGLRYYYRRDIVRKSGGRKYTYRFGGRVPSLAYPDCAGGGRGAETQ
Particulars: protein: recombinant; tags: N-terminal GST; dsDNA, one strand shown. In outline: as §1

In a further assay the target is T11, ELF3 (Homo sapiens, UniProt P78545 1-371).
T11 sequence: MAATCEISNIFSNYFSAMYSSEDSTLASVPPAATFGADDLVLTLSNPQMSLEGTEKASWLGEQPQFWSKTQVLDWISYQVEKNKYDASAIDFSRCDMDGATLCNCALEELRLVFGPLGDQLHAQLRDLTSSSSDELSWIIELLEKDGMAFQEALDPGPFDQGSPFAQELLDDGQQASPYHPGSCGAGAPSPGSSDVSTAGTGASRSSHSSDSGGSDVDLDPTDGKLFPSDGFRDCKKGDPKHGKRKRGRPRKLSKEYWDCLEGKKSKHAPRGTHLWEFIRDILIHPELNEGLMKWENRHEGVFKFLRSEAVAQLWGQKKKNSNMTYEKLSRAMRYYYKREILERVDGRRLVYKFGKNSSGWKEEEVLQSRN
Particulars: protein: recombinant; tags: N-terminal GST; dsDNA, one strand shown. In outline:
as §1

The next assay concerns the target ETV1 (Homo sapiens, UniProt P50549 1-477). Conditions: protein: recombinant; tags: N-terminal GST; dsDNA, one strand shown. The procedure, abridged: as §1

Sequence of ELF1 (P32519 whole entry): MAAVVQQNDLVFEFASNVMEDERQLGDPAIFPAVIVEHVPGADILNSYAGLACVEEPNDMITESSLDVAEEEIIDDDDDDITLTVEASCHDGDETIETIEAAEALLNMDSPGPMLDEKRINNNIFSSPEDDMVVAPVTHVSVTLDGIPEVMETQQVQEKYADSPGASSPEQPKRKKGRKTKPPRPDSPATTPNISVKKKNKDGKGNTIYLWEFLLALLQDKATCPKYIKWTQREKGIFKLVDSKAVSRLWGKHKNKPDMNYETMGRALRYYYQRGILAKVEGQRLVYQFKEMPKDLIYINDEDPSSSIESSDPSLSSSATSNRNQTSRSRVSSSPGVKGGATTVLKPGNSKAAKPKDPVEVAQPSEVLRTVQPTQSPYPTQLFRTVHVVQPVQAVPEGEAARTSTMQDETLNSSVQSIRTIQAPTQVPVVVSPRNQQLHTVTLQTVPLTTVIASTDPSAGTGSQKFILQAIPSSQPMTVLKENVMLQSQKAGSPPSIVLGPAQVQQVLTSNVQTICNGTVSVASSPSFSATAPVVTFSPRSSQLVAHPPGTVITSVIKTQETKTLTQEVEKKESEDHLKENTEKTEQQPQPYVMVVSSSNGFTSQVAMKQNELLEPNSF
Sequence of ETV1 (P50549 whole entry): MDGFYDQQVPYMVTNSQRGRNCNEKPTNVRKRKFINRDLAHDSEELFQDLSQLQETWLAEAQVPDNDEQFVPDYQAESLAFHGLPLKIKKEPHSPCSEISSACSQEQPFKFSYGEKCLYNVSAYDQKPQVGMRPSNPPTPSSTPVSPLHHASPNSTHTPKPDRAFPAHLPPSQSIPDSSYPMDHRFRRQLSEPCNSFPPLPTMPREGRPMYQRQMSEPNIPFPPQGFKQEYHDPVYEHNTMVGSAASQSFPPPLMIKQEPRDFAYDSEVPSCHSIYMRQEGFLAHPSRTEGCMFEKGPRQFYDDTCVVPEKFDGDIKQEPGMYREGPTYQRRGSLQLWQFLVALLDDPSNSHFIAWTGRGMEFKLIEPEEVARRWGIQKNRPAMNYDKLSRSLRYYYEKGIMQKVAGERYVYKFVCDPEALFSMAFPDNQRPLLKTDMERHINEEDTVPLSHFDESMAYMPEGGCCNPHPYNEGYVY
Sequence of ELF4 (Q99607 whole entry): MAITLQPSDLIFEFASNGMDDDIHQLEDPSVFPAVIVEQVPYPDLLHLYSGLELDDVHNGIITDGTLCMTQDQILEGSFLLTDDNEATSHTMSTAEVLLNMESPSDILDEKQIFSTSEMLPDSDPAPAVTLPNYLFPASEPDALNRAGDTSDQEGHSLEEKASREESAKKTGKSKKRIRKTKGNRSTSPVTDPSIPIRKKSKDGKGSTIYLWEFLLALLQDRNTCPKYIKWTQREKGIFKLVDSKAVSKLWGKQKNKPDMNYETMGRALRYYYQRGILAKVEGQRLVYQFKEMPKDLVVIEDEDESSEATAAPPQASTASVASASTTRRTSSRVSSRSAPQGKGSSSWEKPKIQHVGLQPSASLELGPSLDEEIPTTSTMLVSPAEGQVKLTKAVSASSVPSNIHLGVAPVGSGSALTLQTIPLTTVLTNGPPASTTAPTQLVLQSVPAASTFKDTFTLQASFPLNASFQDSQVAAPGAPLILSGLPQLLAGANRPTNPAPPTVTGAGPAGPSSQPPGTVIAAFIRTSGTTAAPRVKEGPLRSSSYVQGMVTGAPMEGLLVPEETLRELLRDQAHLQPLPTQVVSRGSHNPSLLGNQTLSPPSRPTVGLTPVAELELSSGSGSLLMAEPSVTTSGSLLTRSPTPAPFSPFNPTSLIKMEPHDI
Sequence of SPIB (Q01892 whole entry): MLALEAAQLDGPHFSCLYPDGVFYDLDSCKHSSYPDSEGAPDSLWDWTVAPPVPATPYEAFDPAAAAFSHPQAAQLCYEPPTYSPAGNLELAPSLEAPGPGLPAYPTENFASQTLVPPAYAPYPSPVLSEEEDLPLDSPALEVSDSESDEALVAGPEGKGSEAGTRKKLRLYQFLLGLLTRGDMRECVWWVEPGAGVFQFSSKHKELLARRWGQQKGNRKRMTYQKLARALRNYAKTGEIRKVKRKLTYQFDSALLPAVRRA
Sequence of HSF1 (Q00613 whole entry): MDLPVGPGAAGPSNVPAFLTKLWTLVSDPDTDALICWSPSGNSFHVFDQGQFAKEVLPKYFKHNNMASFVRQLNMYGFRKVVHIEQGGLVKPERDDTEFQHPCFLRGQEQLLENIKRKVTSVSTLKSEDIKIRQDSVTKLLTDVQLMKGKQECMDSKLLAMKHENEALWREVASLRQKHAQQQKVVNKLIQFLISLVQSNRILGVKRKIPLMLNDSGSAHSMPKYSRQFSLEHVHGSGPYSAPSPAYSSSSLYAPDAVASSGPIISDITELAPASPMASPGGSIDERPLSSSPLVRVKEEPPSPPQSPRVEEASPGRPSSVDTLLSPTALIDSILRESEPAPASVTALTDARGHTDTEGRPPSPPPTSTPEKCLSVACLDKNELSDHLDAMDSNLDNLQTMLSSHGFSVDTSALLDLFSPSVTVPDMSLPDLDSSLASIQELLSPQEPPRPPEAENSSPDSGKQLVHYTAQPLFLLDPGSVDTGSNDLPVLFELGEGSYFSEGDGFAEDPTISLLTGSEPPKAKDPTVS
Sequence of ETV5 (P41161 whole entry): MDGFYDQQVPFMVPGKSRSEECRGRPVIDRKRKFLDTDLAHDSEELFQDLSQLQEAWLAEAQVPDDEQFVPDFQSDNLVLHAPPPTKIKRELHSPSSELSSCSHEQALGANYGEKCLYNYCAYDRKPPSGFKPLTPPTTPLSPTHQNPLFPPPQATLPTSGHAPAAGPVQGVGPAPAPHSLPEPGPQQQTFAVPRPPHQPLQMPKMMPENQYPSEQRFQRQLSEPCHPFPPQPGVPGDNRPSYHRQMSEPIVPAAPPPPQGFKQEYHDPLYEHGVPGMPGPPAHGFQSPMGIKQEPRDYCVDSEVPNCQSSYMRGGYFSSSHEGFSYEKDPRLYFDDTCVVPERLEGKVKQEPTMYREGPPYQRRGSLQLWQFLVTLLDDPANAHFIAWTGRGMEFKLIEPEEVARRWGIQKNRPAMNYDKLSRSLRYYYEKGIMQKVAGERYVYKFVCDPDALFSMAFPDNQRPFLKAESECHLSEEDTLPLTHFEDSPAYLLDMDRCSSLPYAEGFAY

As for CGCTCC, the binding signal with FLI1 is 1.37 fold enrichment (6-mer frequency, TF over GST control); in the assay with ELK1, 1.28 fold enrichment (6-mer frequency, TF over GST control); in the assay with GABPA, 1.37 fold enrichment (6-mer frequency, TF over GST control); in the assay with ERG, 1.33 fold enrichment (6-mer frequency, TF over GST control); with ELF1, 1.31 fold enrichment (6-mer frequency, TF over GST control); with EHF, 1.24 fold enrichment (6-mer frequency, TF over GST control). The binding signal with SPI1 was 1.29 fold enrichment (6-mer frequency, TF over GST control); with SPIB, 1.36 fold enrichment (6-mer frequency, TF over GST control); with ELK3, 1.37 fold enrichment (6-mer frequency, TF over GST control); in the assay with FEV, 1.34 fold enrichment (6-mer frequency, TF over GST control); in the assay with ETV5 it was 1.31 fold enrichment (6-mer frequency, TF over GST control); in the assay with HSF1 it was 1.09 fold enrichment (6-mer frequency, TF over GST control). Moreover, the binding signal with SPIC is 1.33 fold enrichment (6-mer frequency, TF over GST control); with ELF4 it was 1.38 fold enrichment (6-mer frequency, TF over GST control); with ELK4 it was 1.41 fold enrichment (6-mer frequency, TF over GST control); with ETV2, 1.36 fold enrichment (6-mer frequency, TF over GST control); with ELF3, 1.3 fold enrichment (6-mer frequency, TF over GST control); with ETV1, 1.26 fold enrichment (6-mer frequency, TF over GST control).

These data come from publication PMC7862700, “An all-to-all approach to the identification of sequence-specific readers for epigenetic DNA modifications on cytosine”.
